Results filed as inconclusive are left out. Where a call stands in place of a potency, no number is given. The source made the active and inactive calls. Calls come from the whole dose curve; as a rule, active = well fitted inhibition curve with a large enough effect; inconclusive = small, poorly fitted or top-dose-only effect; inactive = flat fitted curve, though single readings scatter.
biological target: Calcium and integrin-binding protein 1 (Homo sapiens) (UniProt Q99828); experiment: Primary qHTS for Identification of Calcium Integrin Binding Protein 1 (CIB1) Competitor (AID 1508620); conditions: CIB1-GST / FITC-alphaIIb peptide fluorescence polarization; series mostly up to 114 µM;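 note: GST tagged CIB1 binding a fluorescein labelled alphaIIb integrin peptide tracer; top concentration of the series differs between compounds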
In short: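 CIB1-GST (1 uM final) and compound incubated 15 min at room temperature before adding FITC-alphaIIb peptide tracer (100 nM final). Competition for binding read by fluorescence polarization (ex 480, em 540) after another 15 min at room temperature.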

Chain of Calcium and integrin-binding protein 1 (Homo sapiens) (Q99828 whole entry, looked up): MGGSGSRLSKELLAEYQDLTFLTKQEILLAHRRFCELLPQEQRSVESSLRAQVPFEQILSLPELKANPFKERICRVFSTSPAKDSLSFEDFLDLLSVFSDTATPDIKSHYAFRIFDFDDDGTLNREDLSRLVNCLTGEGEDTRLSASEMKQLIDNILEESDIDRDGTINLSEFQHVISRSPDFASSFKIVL

| Structure (SMILES) | Potency |
| --- | --- |
| CC(=O)Nc1sc2c(c1-c1cccs1)CCNC2 | inactive |
| CCOc1ccc(C(C)CNC(=O)c2cc3sccc3n2Cc2ccccc2)cc1OCC (stereo not given) | inactive |
| N#CN1CCC(NS(=O)(=O)c2ccc(F)cc2)C1 (stereo not given) | inactive |
| c1nc(NC[C@@H]2CCCO2)c2cc(-c3ccc4c(c3)OCO4)ccc2n1 | inactive |
| O=C(OCC#CCSc1nnc(-c2cccc3ccccc23)o1)c1cnc[nH]1 | inactive |
| CCNc1cccc(S(=O)(=O)N2CCCN(S(=O)(=O)c3ccc4c(c3)OCCO4)CC2)c1 | inactive |
| COc1ccc(C2Nc3ccccc3C(=O)N2Cc2ccccc2)cc1COc1ccc(F)cc1 (stereo not given) | inactive |
| O=S(=O)(c1ccc2c(c1)OCCO2)N1CCN(S(=O)(=O)c2ccccc2OC(F)(F)F)CC1 | inactive |
| Cc1cc(C)nc(NC(=S)N2CCN(c3cccc(OC(F)F)c3)CC2)c1 | inactive |
| CC(=O)Nc1sc2c(c1-c1ccc3[nH]ccc3c1)CCNC2 | inactive |
| O=C1CCCC2=C1C(c1[nH]ncc1Cl)NC(=NCc1ccoc1)N2 (stereo not given) | inactive |
| O=S(=O)(c1ccsc1)N1CCN(c2nc(-c3cccs3)nc3ccccc23)CC1 | inactive |
| Cc1ccc(-c2nc3ccccc3[nH]2)cc1NC(=O)c1ccc(-c2cccc(Cl)c2)o1 | inactive |
| Cc1nc(CNc2ncnc3ccc(-c4oc(-c5ccccc5)nc4C)cc23)cs1 | inactive |
| Oc1cccc2cc(-c3ccccc3)cnc12 | inactive |
| Cc1cnc(-c2ccccc2C(C)C)nc1NCc1ccc(-c2nn[nH]n2)cc1 | inactive |
| N#Cc1nc(NCCO)nc(Nc2ccccc2)n1 | inactive |
| Cn1ccc2cc(-c3ccc4ncnc(NCc5ccc6c(c5)OCO6)c4c3)ccc21 | inactive |
| CN(C)c1cccc(-c2cnc(N3CCC(C(N)=O)CC3)s2)c1 | inactive |
| COc1ccc(CCNC(=O)Cn2nc(-c3ccc(C)cc3)ccc2=O)cc1OC | inactive |

| Structure (SMILES) | Potency |
| --- | --- |
| Cc1cc(NS(=O)(=O)c2ccc(NC(=O)C(C)(C)c3ccc(Cl)c(Cl)c3)cc2)no1 | inactive |
| Cc1cccc(-n2cnc3cc(C(=O)N4CCC(c5ccccc5)CC4)ccc32)c1 | inactive |
| O=C(Nc1ccc(-c2nc3ccccc3[nH]2)cc1)c1ccc(-c2ccccc2)cc1 | inactive |
| N#CN1CCC(NS(=O)(=O)c2ccc(C(F)(F)F)cc2)CC1 | inactive |
| O=C(NC1CCCc2c1cnn2-c1ccc(F)cc1F)c1ccncc1 (stereo not given) | inactive |
| N#Cc1cc(NC(=O)Nc2nnc(-c3ccncc3)s2)ccc1Br | inactive |
| Cc1c(P(=S)(c2ccccc2)c2ccccc2)c2ccccc2n1C(=O)NCc1ccccc1 | inactive |
| CC(C)c1ccccc1-c1ncc(F)c(NC(C)(C)c2ccc(-c3cccnc3)cc2)n1 | inactive |
| Cc1ccc(NS(=O)(=O)c2ccc(Cl)cc2)cc1C | inactive |
| FC(F)(F)c1ccccc1-c1nc(NCC23CC4CC(CC(C4)C2)C3)c2ccccc2n1 | inactive |
| O=S(=O)(Nc1cnc2ccccc2c1)c1ccc(NCc2ccc(Br)cc2O)cc1 | inactive |
| Cc1cc2c(s1)c1cnn(Cc3c(F)cccc3Cl)c(=O)c1n2C | inactive |
| N#Cc1cccc(OC2=NS(=O)(=O)c3ccccc32)c1 | inactive |
| Cc1cc(C)nc(NC(=S)N2CCN(c3ccc4occc4c3)CC2)c1 | inactive |
| COc1cc(NC(=S)N2CCN(c3cccc(C(F)(F)F)c3)CC2)nc2ccccc12 | inactive |
| COc1cc(OC)cc(-c2nnc3n2N=C(c2cc(OC)ccc2OC)CS3)c1 | inactive |
| CC(=O)Nc1sc2c(c1-c1nc3ccccc3s1)CCS(=O)(=O)C2 | inactive |
| O=S1(=O)N=C(Sc2cc(C(F)(F)F)cc(C(F)(F)F)c2)c2ccccc21 | inactive |
| COc1cc(O)c(C(CC(=O)N2CCCC(C#N)C2)c2ccc3c(c2)OCO3)c(OC)c1 (stereo not given) | inactive |
| CC(=O)Nc1sc2c(c1-c1nc(-c3ccccc3)cs1)CCN(C(C)C)C2 | inactive |

— PubChem BioAssay (NCATS)
